# Source: PubChem BioAssay (NCATS)
# Inconclusive results are not listed. A number with no mark means an inactive call. Activity calls are given as the source filed them. Calls come from the whole dose curve.
# Molecular target: Atrial natriuretic peptide receptor 2 (Homo sapiens) (UniProt P20594)
# Assay: Natriuretic polypeptide receptor (hNpr2) antagonism - Pilot subtype selectivity assay (AID 1347050)
# Conditions: NPR2-expressing cells, cGMP antagonist-mode read-out; series mostly up to 38.3 µM; activity change, negative = inhibition: at the top concentration
# Experimental: F. Fan, B. F. Binkowski, B. L. Butler, P. F. Stecha, M. K. Lewis, K. V. Wood, Novel genetically encoded biosensors using firefly luciferase. ACS Chem Biol 3, 346-351 (2008).
# PROTOCOL TABLE (as described by Inglese J, Shamu CE and Guy RK. 2007)
# SEQUENCE No. (e.g., 1, 2, 3, etc.); […] (e.g., Cells, Incubation, Reagent, etc.); VALUE and DESCRIPTION.
# 1. Cells. Seed 1500 HEK293 cGMP-sensor cells expressing hNpr2 per well in 4uL into Greiner 1536-well white/solid bottom high base, TC plates.
# 2. Incubation. Incubate plated cells at 37C in 5% CO2, 95% RH overnight.
# 3. Reagent. Add 1uL per well GloSensor reagent from Promega (2% final concentration) or CO2 independent media vehicle control to respective columns of Greiner 1536-well plates.
# 4. Incubation. Incubate plated cells at ambient temperature for 2 h., protect from light.
# 5. Compounds. Library compounds and DMSO vehicle control added at 23nL per well, transferred by Pin Tool.
# 6. Incubation. Incubate plated cells for 30 min. at ambient temperature, protect from light.
# 7. Detector. GloSensor baseline pre-read luminescence measured using CCD-based camera (Viewlux).
# 8. Compound. Add 1uL of hNppC peptide to 1 nM final concentration to stimulate hNpr2 or CO2 independent media as vehicle control.
# 9. Incubation. Incubate treated cells at ambient temperature for 20 min., protect from light.
# 10. Detector. GloSensor post-hNppC luminescence measured using CCD-based camera (Viewlux).
# NOTES (numbers refer to Sequence numbers above)
# 1. HEK293 cells expressing hNpr2 and GIP/pGS-40F were grown to 85-95% confluence (48-72 h) in T175 culture flasks (CO2 independent media supplemented with 10% FBS, 1% Pen/Strep antibiotics, and 1 ug/mL puromycin). Trypsinize and harvest cells from T175 culture flasks and filter through 40 um cell strainer. Cells counted with Invitrogen Countess (30,000,000 - 50,000,000 cells/flask). Cells diluted to a final concentration of 375 cells/uL in CO2 independent media and a Millipore multidrop used to dispense 1500 cells per well (4uL/well) into 9 x1536-well Greiner White/Solid bottom, high base tissue-culture treated (TC) plates and one Aurora 1536-well Black/Clear bottom, low base, TC plate (for visual inspection of cell health throughout the duration of the assay).
# 2. Cells incubated for 24 h. at 37C in 95% RH incubator with metal lid having gas-exchange holes.
# 3. Prepare GloSensor Reagent (Promega): Reconstitute GloSensor luciferase substrate by adding 8.2mL Hepes buffer to 250mg substrate, mix well, protect from light and stored at -80C. Prepare a fresh 12% GloSensor solution in CO2 independent supplemented plating media (see above). Mix well and store at ambient temperature, protected from light. 1uL 12% GloSensor Luciferase Reagent added (2% final concentration) to respective columns of 9 x 1536-well Greiner plate with BioRaptr, 1uL CO2 independent plating media added to respective columns as vehicle control with BioRaptr.
# 4. Cells incubated for 2 h. at ambient temperature, protected from light with metal lid having gas-exchange holes.
# 5. 23nL of LOPAC1280 library compounds (7 plates) or DMSO vehicle control transferred to 9 Greiner white/solid bottom high base, TC plates in 7 interplate 1:5 titrations (see Yasgar, A. et al. 2008) with Pintool. Two of the 9 plates are DMSO-only in compound field at beginning and end of compound library-treated plates.
# 6. Cells incubated for 30-50 min. at ambient temperature protected from light with metal lid having gas-exchange holes.
# 7. Read cellular baseline GloSensor luminescence in presence of test library compounds on the ViewLux [Exposure = 10 s.; Gain = High; Speed = Slow; and Binning = 2X.]
# 8. hNppC peptide agonist solution prepared at 1 mM (in H2O) stock concentration. From this a working dilution was prepared at 6 nM in CO2 Independent media. […]
# % is set by controls: 0 for no effect and ±100 for the full control effect; potency is the fitted concentration of half-maximal effect.
# Chain of Atrial natriuretic peptide receptor 2 (Homo sapiens) (P20594 whole entry, looked up): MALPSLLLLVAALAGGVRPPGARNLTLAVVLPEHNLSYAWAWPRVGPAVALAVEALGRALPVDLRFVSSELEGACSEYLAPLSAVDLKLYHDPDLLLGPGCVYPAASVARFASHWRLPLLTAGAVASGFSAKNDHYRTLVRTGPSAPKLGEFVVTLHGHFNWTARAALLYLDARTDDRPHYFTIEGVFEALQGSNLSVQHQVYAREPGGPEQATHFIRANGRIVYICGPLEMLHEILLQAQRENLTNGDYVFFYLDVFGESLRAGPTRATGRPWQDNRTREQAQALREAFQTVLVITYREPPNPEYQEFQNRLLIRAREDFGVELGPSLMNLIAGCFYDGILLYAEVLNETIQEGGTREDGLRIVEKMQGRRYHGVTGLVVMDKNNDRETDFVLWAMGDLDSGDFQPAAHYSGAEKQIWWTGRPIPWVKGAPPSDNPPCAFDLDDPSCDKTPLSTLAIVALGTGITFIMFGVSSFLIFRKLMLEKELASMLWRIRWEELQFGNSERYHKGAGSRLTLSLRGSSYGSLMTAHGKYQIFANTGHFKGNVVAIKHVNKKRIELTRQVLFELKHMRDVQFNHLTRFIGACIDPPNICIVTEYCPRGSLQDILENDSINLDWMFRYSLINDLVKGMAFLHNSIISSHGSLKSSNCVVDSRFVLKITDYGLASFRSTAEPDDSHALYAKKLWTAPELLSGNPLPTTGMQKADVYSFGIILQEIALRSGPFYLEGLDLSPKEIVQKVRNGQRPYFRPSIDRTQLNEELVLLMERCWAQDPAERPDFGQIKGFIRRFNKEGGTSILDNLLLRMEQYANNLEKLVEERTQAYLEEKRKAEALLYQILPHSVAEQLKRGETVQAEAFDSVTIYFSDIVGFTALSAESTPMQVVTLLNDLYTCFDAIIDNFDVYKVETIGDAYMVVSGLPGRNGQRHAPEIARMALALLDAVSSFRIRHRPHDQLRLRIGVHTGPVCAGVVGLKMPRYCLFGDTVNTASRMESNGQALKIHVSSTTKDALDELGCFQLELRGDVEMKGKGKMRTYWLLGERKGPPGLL
SMILES,"activity change, negative = inhibition",Potency
COc1ccc(CCN(C)CCCC(C#N)(c2cc(OC)c(OC)c(OC)c2)C(C)C)cc1OC (stereo not given),-7.7%,
Cc1ccc(/C(=C\CN2CCCC2)c2ccccn2)cc1,-25.1%,
CC1=C(C)C(=O)C(CCCCC#CCCCC#CCO)=C(C)C1=O,-7.68%,
CC(=O)Nc1nnc(S(N)(=O)=O)s1,-2.32%,
C[N+](C)(C)CCCCCCCCCC[N+](C)(C)C,2.78%,
CCCCCCCC/C=C\CCCCCCCC(=O)NCc1ccc(O)c(OC)c1,-21.9%,
CCCN(CCC)CCc1cccc2c1CC(=O)N2,-0.936%,
CCCN(CCC)C(=O)C(CCC(=O)O)NC(=O)c1ccccc1 (stereo not given),0.76%,
NC(N)=N/N=C/c1c(Cl)cccc1Cl,-1.01%,
CC1=NS(=O)(=O)c2cc(Cl)ccc2N1,0.354%,
O=C1NCN(c2ccccc2)C12CCN(CCCC(c1ccc(F)cc1)c1ccc(F)cc1)CC2,4.45%,
CC(=O)[C@]1(O)Cc2c(O)c3c(c(O)c2[C@@H](O[C@H]2C[C@H](N)[C@H](O)[C@H](C)O2)C1)C(=O)c1ccccc1C3=O,1.11%,
CC(N=C(NC#N)Nc1ccncc1)C(C)(C)C (stereo not given),-4.94%,
CCN(CC)CC(=O)Nc1c(C)cccc1C,20.6%,
C[C@]12CCC(=O)C=C1CC[C@@H]1[C@@H]2CC[C@@]2(C)[C@H]1CC[C@]2(O)C(=O)CO,-1.78%,
Cc1ccc(=O)n(-c2ccccc2)c1,-0.0922%,
CC[N+](C)(C)c1cccc(O)c1,10.6%,
C[C@@H](O)[C@H]1C(=O)N2C(C(=O)O)=C(SCCN=CN)C[C@H]12,-0.5%,
O=C1CC2(CCCC2)CC(=O)N1CCCCN1CCN(c2ncccn2)CC1,-6.67%,
O=c1[nH]c(=O)n([C@H]2C[C@H](O)[C@@H](CO)O2)cc1Br,0.0427%,

SMILES,"activity change, negative = inhibition",Potency
Cc1nc2c([nH]1)c(=O)n(C)c(=O)n2Cc1ccco1,11.3%,
NC/C=C/C(=O)O,-0.0962%,
CC(=O)Oc1cc(C(C)C)c(OCCN(C)C)cc1C,-7.7%,
Cc1ccc(S(=O)(=O)NC(=O)NN2CCCCCC2)cc1,5.1%,
COC(=O)[C@H]1[C@H]2C[C@@H]3c4[nH]c5cc(OC)ccc5c4CCN3C[C@H]2C[C@@H](OC(=O)c2cc(OC)c(OC)c(OC)c2)[C@@H]1OC,-5.84%,
NC1=NCC2c3ccccc3Cc3ccccc3N12 (stereo not given),-21.5%,
C[C@]12CC[C@@H]3c4ccc(O)cc4C[C@@H](CCCCCCCCCS(=O)CCCC(F)(F)C(F)(F)F)[C@H]3[C@@H]1CC[C@@H]2O (stereo not given in full),10.5%,
CC(C)[N+](C)(CCOC(=O)C1c2ccccc2Oc2ccccc21)C(C)C,1.62%,
O=C(CCNNC(=O)c1ccncc1)NCc1ccccc1,-0.385%,
CN=C(NC#N)NCCSCc1nc[nH]c1C,3.8%,
NC(N)=NC(=O)Cc1c(Cl)cccc1Cl,-3.44%,
Brc1c(NC2=NCCN2)ccc2nccnc12,2.85%,
O=C(O)CCCCCCCC(=O)O,6.44%,
CO[C@@]1(NC(=O)CSCC#N)C(=O)N2C(C(=O)O)=C(CSc3nnnn3C)CS[C@@H]21,-1.76%,
CN1CCN(C2=Nc3ccccc3Oc3ccc(Cl)cc32)CC1,,16.5 µM (active)
CC(=O)OCC1=C(C(=O)O)N2C(=O)[C@@H](NC(=O)Cc3cccs3)[C@H]2SC1,-1.29%,
CCCCNc1c(C(=O)OCC)c(C)nc2c1cnn2CC,0.206%,
Fc1ccc(C(c2ccc(F)cc2)N2CCN(C/C=C/c3ccccc3)CC2)cc1,25.1%,
O=C(O)CN(CCN(CC(=O)O)CC(=O)O)CCN(CC(=O)O)CC(=O)O,28.1%,
CCO/C([O-])=N/c1c[n+](N2CCOCC2)no1,-2.01%,
